Each structure is given as a SMILES string. In all, about 340,000 compounds went through this assay and about 20 (0.006%) were called active. The sample holds actives, similar compounds and a random draw of the others, so the mix is not that of the screen. Unmarked numbers belong to inactive results. Calls come from the whole dose curve; as a rule, active = well fitted inhibition curve with a large enough effect; inconclusive = small, poorly fitted or top-dose-only effect; inactive = no such curve, though single readings can be large or run the other way.

Sequence of Sphingomyelin phosphodiesterase (Homo sapiens) (P17405 47-631 limits assumed): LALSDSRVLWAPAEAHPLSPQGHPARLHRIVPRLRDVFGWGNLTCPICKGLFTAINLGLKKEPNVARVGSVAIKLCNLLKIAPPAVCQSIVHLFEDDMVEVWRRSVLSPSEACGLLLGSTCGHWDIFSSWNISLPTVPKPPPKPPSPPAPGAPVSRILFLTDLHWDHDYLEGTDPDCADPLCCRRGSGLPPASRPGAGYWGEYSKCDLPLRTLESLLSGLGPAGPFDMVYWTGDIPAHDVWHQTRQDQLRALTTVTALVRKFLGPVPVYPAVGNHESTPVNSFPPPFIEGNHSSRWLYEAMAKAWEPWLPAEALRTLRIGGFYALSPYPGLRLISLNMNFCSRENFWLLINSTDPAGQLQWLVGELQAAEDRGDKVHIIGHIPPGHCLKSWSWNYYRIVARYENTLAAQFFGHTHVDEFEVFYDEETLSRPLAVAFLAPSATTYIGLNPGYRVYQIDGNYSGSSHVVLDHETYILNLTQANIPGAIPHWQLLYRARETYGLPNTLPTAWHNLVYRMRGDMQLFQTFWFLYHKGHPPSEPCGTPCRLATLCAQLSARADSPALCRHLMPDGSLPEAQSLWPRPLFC

This assay addresses Sphingomyelin phosphodiesterase (Homo sapiens) (UniProt P17405). Put plainly: Inhibitors of Secretory Acid Sphingomyelinase (S-ASM): qHTS. As to conditions: placental ASM, HMU-PC fluorogenic substrate, 60 min; series mostly up to 57.5 µM; activity change, negative = inhibition: at the top concentration. From the text:
Atherosclerosis is the underlying process for cardiovascular disease and thus is a major contributor to disease burden in the population. […] Thus, selective small molecule inhibitors of S-ASM should block LDL modification and reduce aortic LDL retention and may serve as new agents for the treatment of atherosclerosis. In a collaboration between National Heart, Lung, and Blood Institute and the NCGC a high-throughput amenable screen was developed to identify potent and selective small molecule inhibitors of S-ASM. This enzymatic, fluorescent screen uses an ASM enzyme preparation derived from human placenta and was tested against the NIH Molecular Libraries Small Molecule Repository (MLSMR). NIH Chemical Genomics Center [NCGC] NIH Molecular Libraries Probe Centers Network [MLPCN] MLPCN Grant: MH093173-01 Assay Submitter (PI): Alan Remaley, National Heart, Lung, and Blood Institute and Wei Zhen, NIH Chemical Genomics Center
Two microliters of ASM enzyme (1:150 dilution from stock) are dispensed in 1536-well plate. 23 nL of compound and control are pinned into assay plate using the Kalypsys pintool. The plates are then incubated for 10 minutes at ambient room temperature. Then, 2 uL of the flurogenic substrate, HMU-PC0, (9 uM final) are added to the plate. An incubation for 60 minutes takes place at 37 masculineC. After that, 4 uL of stop solution is added to raise the pH to 10 to end the kinetic reaction. Plate is read on ViewLux, with detection set at Ex = 386 (10) nm and Em = 447 (10) nm.
(qHTS replaces the single test concentration by a dilution series.)
`O=C(c1ccc(F)cc1)N1CCC(C(=O)N2CCN(S(=O)(=O)c3ccccc3Br)CC2)CC1`: the “activity change, negative = inhibition” value is 2.48%.

As to `Cc1c(C)c2c(OCC(=O)N[C@@H](C(=O)O)c3ccccc3)cc3c(c2oc1=O)CCC(C)(C)O3`, the “activity change, negative = inhibition” value is 70.3%.

With `COc1cccc(-n2c(=S)sc3c(=O)n(-c4ccccc4C)c(SCC(=O)O)nc32)c1`, the “activity change, negative = inhibition” value is 6.43%.

Turning to `CC(=O)c1cccc(NC(=O)C2CCCN(S(=O)(=O)c3cccc4nonc34)C2)c1` (stereo unspecified), the “activity change, negative = inhibition” value is 5.69%.

Consider `CCOC(=O)C1=CN(Cc2ccc(Br)cc2)S(=O)(=O)N(C)C1C` (stereo unspecified), for which the “activity change, negative = inhibition” value was -9.71%.

As to `O=C(N/N=C/c1cccc2cccnc12)[C@H]1C[C@@H]1c1ccccc1`, the “activity change, negative = inhibition” value was -2.45%.

In the case of `COc1ccc2c(C)c(CCC(=O)NC3CC3)c(=O)oc2c1C`, the “activity change, negative = inhibition” value is -0.686%.

`COc1ccc2c(c1)C(NS(=O)(=O)OCC(Cl)(Cl)Cl)CCC2` (stereo unspecified): the “activity change, negative = inhibition” value was -5.56%.

On to `Cc1c(C(C)CCCO)oc(=O)c2c1Oc1c(C)c(C(C)C[C@@H](C)O)oc(=O)c1C2` (stereo partly specified), for which the “activity change, negative = inhibition” value is 2.63%.

`CCCn1c(C)cc(C(=O)COC(=O)c2c(C)nn(-c3ccccc3)c2C)c1C`: the “activity change, negative = inhibition” value was -4.51%.

As to `Cc1cccc(OCC(=O)OCC(=O)Nc2ccc(Cl)cn2)c1`, the “activity change, negative = inhibition” value was -3.52%.

Turning to `O=S1(=O)CCN2C(=N1)SC1=C2CCN(Cc2ccccc2)C1`, the “activity change, negative = inhibition” value is 1.51%.

On to `CC1CCN(c2ccc(S(=O)(=O)Nc3cc(C(=O)O)cc(C(=O)O)c3)cc2[N+](=O)[O-])CC1`, for which the “activity change, negative = inhibition” value is 10.1%.

Consider `CC/C(Cc1ccccc1)=N/NC(=O)CCn1nnc2ccccc21`, for which the “activity change, negative = inhibition” value was -1.28%.

For the compound `O=C1/C(=C/c2ccc(F)cc2)SC(=S)N1NS(=O)(=O)c1ccccc1`, the “activity change, negative = inhibition” value is -3.4%.

Take `COc1ccc([C@H]2CC(=O)C=C(c3ccc(OC(F)(F)F)cc3)C2)cc1OC`: the “activity change, negative = inhibition” value was -15.4%.

With `Cn1c(=O)c2c(n(Cc3ccccc3)c1=O)NC(=O)C2CC(=O)N1CCc2ccccc2C1` (stereo unspecified), the “activity change, negative = inhibition” value is 11%.

With `Cc1cccc(-[n+]2c(-c3cccc(Br)c3)[nH]c3nc4ccccc4nc32)c1`, the “activity change, negative = inhibition” value was 53%.

Regarding `CS(=O)(=O)N(Cc1ccccc1Cl)c1ccc(C(=O)NCc2cccnc2)cc1`, the “activity change, negative = inhibition” value is -2.15%.

`Cn1c(=O)n(C)c(=O)n(CC(=O)N2CCCCC2)c1=O`: the “activity change, negative = inhibition” value was -0.0512%.

Take `COc1ccc(NC(=O)NN2CCN(C)CC2)c(OC)c1`: the “activity change, negative = inhibition” value is -3.22%.

For `CSCCC(NC(=O)c1ccccc1)C(=O)N1CCN(Cc2ccc(Cl)cc2)CC1` (stereo unspecified), the “activity change, negative = inhibition” value is -1.3%.

Regarding `COc1ccc(CN2CCOC2=O)cc1OC`, the “activity change, negative = inhibition” value is -0.898%.

`CC(C)Cn1cnc2c1c(=O)n(CC(=O)NN)c(=O)n2Cc1ccccc1`: the “activity change, negative = inhibition” value was -3.33%.

For the compound `COc1ccc(CN2CCC(n3nccc3NC(=O)CCCc3ccccc3)CC2)cc1C`, the “activity change, negative = inhibition” value was -0.972%.

`CCOC(=O)c1c(C2CC2)csc1NC(=O)CSCc1c(C)noc1C`: the “activity change, negative = inhibition” value is -10.2%.

As to `Nc1ccccc1C(=O)NC1CCCCNC1=O` (stereo unspecified), the “activity change, negative = inhibition” value was 13.5%.

In the case of `Cc1ccc(S(=O)(=O)Nc2ccccc2CNc2c(C)n(C)n(-c3ccccc3)c2=O)cc1`, the “activity change, negative = inhibition” value was -0.0525%.

Take `Cc1ccc(S(=O)(=O)NC(C)C(=O)NCc2ccc(Cl)cc2)cc1` (stereo unspecified): the “activity change, negative = inhibition” value is 0.606%.

Take `CCOC(=O)c1ccccc1NC(=S)N1CCC(C(N)=O)CC1`: the “activity change, negative = inhibition” value is -1.43%.

For `CCOC(=O)C1(Cc2cccc(OC)c2)CCN(Cc2csc(C(C)=O)c2)CC1`, the “activity change, negative = inhibition” value was -0.0302%.

Consider `C=CCC(Nc1ccccc1)c1cccc(OC)c1OC` (stereo unspecified), for which the “activity change, negative = inhibition” value was 0.351%.

In the case of `COc1cccc(NC(=O)CSc2nnc(Cc3ccc(OC)c(OC)c3)o2)c1`, the “activity change, negative = inhibition” value was -3.18%.

For `COc1cccc(N(C(=O)c2ccn[nH]2)C2(C(=O)Nc3c(C)cccc3C)CCCCC2)c1`, the “activity change, negative = inhibition” value is 0.42%.

On to `COC(=O)[C@@H]1C[C@@]2(O)[C@H](O)[C@H](O)[C@H](O)C[C@H]2N1Cc1ccc(C)s1`, for which the “activity change, negative = inhibition” value was 2.02%.

`CCOc1ccc(-c2nc(C)sc2CC(=O)O)cc1`: the “activity change, negative = inhibition” value is -0.38%.

As to `CSCCC(NS(=O)(=O)c1ccc2c(c1)oc(=O)n2C)C(=O)NC1CCCc2ccccc21` (stereo unspecified), the “activity change, negative = inhibition” value is 4.92%.

In the case of `CC(C)Cn1c(SCC(=O)Nc2ccc(Cl)cc2F)nc(O)cc1=O`, the “activity change, negative = inhibition” value is -4.26%.

For `CCOC(=O)c1cc(-c2ccc(F)cc2)n(CC(=O)NCc2ccccn2)c1C`, the “activity change, negative = inhibition” value was -2.49%.

As to `O=C(Nc1cccnc1Oc1ncnc2cc(Cl)ccc12)c1ccc(F)cc1`, the “activity change, negative = inhibition” value is -1.19%.

`COCC(=O)N(C)[C@H]1C[C@H]2c3cc(Oc4ccccc4C)ccc3CCN2C(=O)[C@H]1[C@H](C)O`: the “activity change, negative = inhibition” value was 6.99%.

On to `O=C1N[C@H](Cc2c[nH]c3ccccc23)COC(=O)[C@H](Cc2ccc(F)cc2)C/C=C\C[C@H]1CC(=O)N(CCO)Cc1ccccc1`, for which the “activity change, negative = inhibition” value was -17.8%.

Turning to `CN(C(=O)c1ccccc1)c1nccnc1C#N`, the “activity change, negative = inhibition” value was 7.06%.

As to `Cc1ccsc1/C=N/NC(=O)Cc1cc(=O)[nH][nH]1`, the “activity change, negative = inhibition” value is 0.0426%.

As to `CCC(C)N1C(=O)S/C(=C/c2ccc(Sc3nc4ccccc4[nH]3)o2)C1=O` (stereo unspecified), the “activity change, negative = inhibition” value is 1.34%.

In the case of `Nc1cccc2c1C(=O)N(Cc1nnc(-c3ccccc3Br)o1)C2=O`, the “activity change, negative = inhibition” value was 340%.

Consider `O=S(=O)(NCCCN1CCOCC1)c1ccc(F)c(Cl)c1`, for which the “activity change, negative = inhibition” value is 3.19%.

For `O=C1c2ccccc2C2=Nc3ccccc3SC(c3ccccc3F)C12` (stereo unspecified), the “activity change, negative = inhibition” value is -27.7%.

`O=C(CSc1nc2[nH]c(=O)[nH]c(=O)c2s1)Nc1cccc(F)c1`: the “activity change, negative = inhibition” value was -2.4%.

On to `Cc1ccc2nc(SCC(=O)Nc3cccc4ccccc34)nc(=O)n2c1`, for which the “activity change, negative = inhibition” value was -0.358%.

Consider `COc1nc(OC)nc(N(C)CCO)n1`, for which the “activity change, negative = inhibition” value is 4.61%.

Values taken from PubChem BioAssay AID504937 (National Center for Advancing Translational Sciences (NCATS), 2011).
